Screens deposited in PubChem BioAssay by several laboratories.
SUMO Mot1 rescue – blocks SUMOylation pathway, rescuing yeast Mot1-301 growth. S. cerevisiae Mot1-301 growth rescue, ATP luminescence, 38.5C; percent above DMSO median, 100 means doubled. growth rescue, % at 18.8 µM. actives 1% (n = 320,000);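 active means every valid replicate shows activation above 250% relative to neutral control wells; inactive means the rest, any valid replicate at or below 250%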;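 further: OY570 slx delta 5 strain wells were the positive control but not used for scaling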
CHT inh – human CHT choline transport inhibition; B-score at 10 µM; CHT-expressing cells, membrane potential dye, choline response; hits give low values; actives 0.86% (n = 310,000); Q9GZV3;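 active means B-score over 3 SD under the library average, and starting fluorescence ratio not unusually high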;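 further: choline stimulus applied at its EC90 after an EC20 pre-addition; B-score computed on integrated fluorescence ratio after choline addition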
Target sequence (Q9GZV3 whole entry, looked up): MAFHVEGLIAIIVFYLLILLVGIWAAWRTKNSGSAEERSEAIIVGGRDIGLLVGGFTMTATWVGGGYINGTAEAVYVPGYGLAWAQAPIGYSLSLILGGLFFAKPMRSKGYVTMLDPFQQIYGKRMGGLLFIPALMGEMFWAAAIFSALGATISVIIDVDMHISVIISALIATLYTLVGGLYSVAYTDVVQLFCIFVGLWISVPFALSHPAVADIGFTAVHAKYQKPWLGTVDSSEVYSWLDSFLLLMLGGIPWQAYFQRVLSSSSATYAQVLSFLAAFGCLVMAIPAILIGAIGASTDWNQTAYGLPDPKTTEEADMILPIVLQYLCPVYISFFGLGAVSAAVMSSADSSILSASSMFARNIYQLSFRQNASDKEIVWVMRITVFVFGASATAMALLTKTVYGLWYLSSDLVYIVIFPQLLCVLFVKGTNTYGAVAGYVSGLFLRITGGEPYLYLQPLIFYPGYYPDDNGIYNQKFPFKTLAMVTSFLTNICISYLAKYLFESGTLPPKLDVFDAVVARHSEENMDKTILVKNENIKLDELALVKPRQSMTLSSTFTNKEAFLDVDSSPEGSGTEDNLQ
MEKK2mut PB1 HTS – signal of MEK5 binding to mutant human MEKK2 PB1 domain | actives 0.35% (n = 290,000) | percent response, % at 10 µM | bead flow cytometry, Alexa488-MEK5 binding to MEKK2 mutant; in the data active means percent response above about 24%, passing the limit was not always enough
CHT PAM – allosterically activates the human high affinity choline transporter | CHT-expressing cells, membrane potential dye, choline EC20; hits give high values; LV-AA mutant CHT in HEK293 cells | B-score at 10 µM | actives 0.49% (n = 310,000) | AID 488977;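 active means initial fluorescence not abnormally high and integrated response B-score, plate-corrected, over 3 SD above library mean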
MEKK3 PB1 HTS – modulators (inhibitors or enhancers) of MEK5 binding to human MEKK3 PB1 domain; Q99759; bead-based flow cytometry, Alexa488-MEK5 binding to MEKK3; actives lie on both sides; 0 = blocked by unlabeled MEK5, 100 = vehicle; binding response (% of control), % at 10 µM; actives 1.4% (n = 290,000);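 active means binding response more than 3 SD above or below the average of its plate-row segment, actives on both sides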;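 further: Alexa488 bead fluorescence after subtracting the streptavidin-only scavenger bead signal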
MEKK2wt PB1 HTS – raises or lowers MEK5 binding to wildtype human MEKK2 PB1 domain | Q9Y2U5 | bead flow cytometry, Alexa488-MEK5 binding to MEKK2 WT; actives lie on both sides | binding response (% of control), % at 10 µM | actives 1.1% (n = 290,000) | AID 1531; in the data active means binding response below about 67% or above about 130%
The depositor's hits bear a star; ! = repeats disagree. Sampled rows, rich in hits. Any-hit rate of the full collection: about 4.1%.

Screening Oc1ccc(Cl)cc1C1=NNC(c2ccc(Cl)cc2)C1 (centres undefined) returned SUMO Mot1 rescue -7.7, CHT inh inactive, MEKK2mut PB1 HTS 0.0, CHT PAM inactive, MEKK3 PB1 HTS 135.0* and MEKK2wt PB1 HTS 107.0.
Cc1ccc(S(=O)(=O)NCC(=O)OCC(=O)c2ccc(Cl)s2)cc1 was read as SUMO Mot1 rescue 352.8*, CHT inh inactive, MEKK2mut PB1 HTS -3.0, CHT PAM inactive, MEKK3 PB1 HTS 98.0 and MEKK2wt PB1 HTS 99.0.
Screening CN1CCN(c2ccc(NC(=S)NC(=O)c3cccc4c(Br)cccc34)cc2)CC1 returned SUMO Mot1 rescue -11.9, CHT inh inactive, MEKK2mut PB1 HTS 22.0, CHT PAM inactive, MEKK3 PB1 HTS 106.0 and MEKK2wt PB1 HTS 173.0*.
`CCc1nc2nc(C)cc(Nc3cccc(C(F)(F)F)c3)n2n1` gave SUMO Mot1 rescue -0.4, CHT inh inactive, MEKK2mut PB1 HTS -5.0, CHT PAM inactive, MEKK3 PB1 HTS 98.0 and MEKK2wt PB1 HTS 99.0.
For CC(C)(C)CC(=O)N[C@@H](Cc1ccccc1)c1nc2ccccc2[nH]1 the results were SUMO Mot1 rescue 3.0, CHT inh inactive, MEKK2mut PB1 HTS 0.0, CHT PAM inactive, MEKK3 PB1 HTS 101.0 and MEKK2wt PB1 HTS 104.0.
For CN1Cc2cc(C(=O)c3cc(Cl)cc(CSc4ncccn4)c3O)cnc2NC1=O the results were SUMO Mot1 rescue 24.6, CHT inh inactive, MEKK2mut PB1 HTS -1.0, CHT PAM 7.01*, MEKK3 PB1 HTS 102.0 and MEKK2wt PB1 HTS 94.0.
COc1ccc(-n2nc(C(=O)O)cc2-c2ccccc2)cc1 was read as SUMO Mot1 rescue -4.4, CHT inh inactive, MEKK2mut PB1 HTS 9.0, CHT PAM inactive, MEKK3 PB1 HTS 104.0 and MEKK2wt PB1 HTS 112.0.
For Cc1ccc(Oc2ccc(C=O)cn2)cc1 the results were SUMO Mot1 rescue 1.9, CHT inh inactive, MEKK2mut PB1 HTS -7.0, CHT PAM inactive, MEKK3 PB1 HTS 95.0 and MEKK2wt PB1 HTS 93.0.
`O=C1CNC(=S)N1CCc1ccccc1Cl` gave SUMO Mot1 rescue 31.6, CHT inh -5.11*, MEKK2mut PB1 HTS 10.0, CHT PAM inactive, MEKK3 PB1 HTS 105.0 and MEKK2wt PB1 HTS 103.0.
`CC1CCCCN1CCNC(=O)c1ccc2c(=O)n(Cc3ccc(Cl)cc3)c(=S)[nH]c2c1` (centres undefined) gave SUMO Mot1 rescue 273.9, CHT inh inactive, MEKK2mut PB1 HTS 33.0*, CHT PAM inactive, MEKK3 PB1 HTS 107.0 and MEKK2wt PB1 HTS 169.0*.
COCCNC(=O)C(C)OC(=O)c1cc2sccc2n1C (centres undefined) was read as SUMO Mot1 rescue 0.5, CHT inh inactive, MEKK2mut PB1 HTS -1.0, CHT PAM inactive, MEKK3 PB1 HTS 100.0 and MEKK2wt PB1 HTS 94.0.
Cc1ccccc1OCCOc1ccccc1C=C(C#N)C#N was read as SUMO Mot1 rescue 15.2, CHT inh inactive, MEKK2mut PB1 HTS 4.0, CHT PAM inactive, MEKK3 PB1 HTS 104.0 and MEKK2wt PB1 HTS 104.0.
COc1ccc([C@@H]2[C@@H]3C(=O)N(C(C)(C)C)C(=O)[C@@H]3[C@]3(C)C(=O)N(c4cccc(C)c4)C(=O)N23)cc1 was read as SUMO Mot1 rescue 280.4*, CHT inh inactive, MEKK2mut PB1 HTS -2.0, CHT PAM inactive, MEKK3 PB1 HTS 99.0 and MEKK2wt PB1 HTS 105.0.
CN1CCN(CCCNC(=O)c2ccc(/C=C3\Oc4ccccc4N(Cc4ccccc4F)C3=O)cc2)CC1 was read as SUMO Mot1 rescue 15.4, CHT inh inactive, MEKK2mut PB1 HTS 29.0*, CHT PAM inactive, MEKK3 PB1 HTS 104.0 and MEKK2wt PB1 HTS 159.0*.
C/C(=N/OC(=O)c1ccccc1)c1oc(C)nc1C was read as SUMO Mot1 rescue -14.3, CHT inh inactive, MEKK2mut PB1 HTS -6.0, CHT PAM inactive, MEKK3 PB1 HTS 95.0 and MEKK2wt PB1 HTS 97.0.
Screening CS(=O)(=O)c1ccccc1C(=O)N(CCc1ccccc1)Cc1ccccc1 returned SUMO Mot1 rescue -5.3, CHT inh inactive, MEKK2mut PB1 HTS 9.0, CHT PAM inactive, MEKK3 PB1 HTS 103.0 and MEKK2wt PB1 HTS 104.0.
Screening Cc1nc(N2CCN(C(=O)COc3ccccc3)CC2)c2c(C)c(C)sc2n1 returned SUMO Mot1 rescue 4.5, CHT inh -7.53*, MEKK2mut PB1 HTS -4.0, CHT PAM inactive, MEKK3 PB1 HTS 101.0 and MEKK2wt PB1 HTS 104.0.
For CCCc1ccc(C(=O)NNc2ccc(F)cc2)cc1 the results were SUMO Mot1 rescue 288.6*, CHT inh inactive, MEKK2mut PB1 HTS 0.0, CHT PAM inactive, MEKK3 PB1 HTS 98.0 and MEKK2wt PB1 HTS 96.0.
`CCCn1c(CN(C)Cc2ccccc2)nc2c1c(=O)n(C)c(=O)n2C` gave SUMO Mot1 rescue -6.1, CHT inh inactive, MEKK2mut PB1 HTS 2.0, CHT PAM inactive, MEKK3 PB1 HTS 107.0 and MEKK2wt PB1 HTS 104.0.
`CC(=O)Nc1ccc(NC(=O)COc2cccc3c2OC(C)(C)C3)cc1` gave SUMO Mot1 rescue -10.8, CHT inh inactive, MEKK2mut PB1 HTS -2.0, CHT PAM inactive, MEKK3 PB1 HTS 102.0 and MEKK2wt PB1 HTS 104.0.
Screening Cc1cccc(NC(=O)c2nc[nH]c2C(=O)NCC(=O)OC(C)(C)C)c1 returned SUMO Mot1 rescue 7.5, CHT inh inactive, MEKK2mut PB1 HTS 3.0, CHT PAM inactive, MEKK3 PB1 HTS 72.0 and MEKK2wt PB1 HTS 74.0.
`COc1ccc2c([N+](=O)[O-])c(Cl)[nH]c2c1` gave SUMO Mot1 rescue 7.7, CHT inh inactive, MEKK2mut PB1 HTS 4.0, CHT PAM inactive, MEKK3 PB1 HTS 92.0 and MEKK2wt PB1 HTS -6.0*.
`c1ccc(NCc2cccnc2)cc1` gave SUMO Mot1 rescue 292.5*, CHT inh inactive, MEKK2mut PB1 HTS 1.0, CHT PAM inactive, MEKK3 PB1 HTS 103.0 and MEKK2wt PB1 HTS 103.0.
For O=c1c2c(nc3cc(-c4ccc(F)cc4)[nH]n13)CCC2 the results were SUMO Mot1 rescue -2.3, CHT inh inactive, MEKK2mut PB1 HTS -4.0, CHT PAM inactive, MEKK3 PB1 HTS 92.0 and MEKK2wt PB1 HTS 92.0.
Screening COc1cc(/C=N/NC(N)=S)ccc1OCC(=O)N1CCOCC1 returned CHT inh inactive, MEKK2mut PB1 HTS 14.0, CHT PAM inactive, MEKK3 PB1 HTS 100.0 and MEKK2wt PB1 HTS 105.0.
FC(F)(F)c1nc2ccccc2n2c(-c3c(Cl)cccc3Cl)nnc12 was read as SUMO Mot1 rescue 0.6, CHT inh inactive and CHT PAM inactive.
`Cc1cc(C)nc(N2CCCC(C(=O)NC(C)CCc3ccco3)C2)n1` (centres undefined) gave SUMO Mot1 rescue -10.9, CHT inh inactive, MEKK2mut PB1 HTS 2.0, CHT PAM inactive, MEKK3 PB1 HTS 93.0 and MEKK2wt PB1 HTS 97.0.
